According to PubChem BioAssay AID720504 (National Center for Advancing Translational Sciences (NCATS), 2013):
The whole screen tested about 360,000 compounds, of which about 10,000 (2.8%) were called active. About 4% were inconclusive and are not listed. This excerpt belongs to a sample that is enriched for actives. A number with no mark means an inactive call. Calls come from the whole dose curve; as a rule, active = well fitted inhibition curve with a large enough effect; inconclusive = small, poorly fitted or top-dose-only effect; inactive = flat fitted curve, though single readings scatter.

Molecular target: Serine/threonine-protein kinase PLK1 (Homo sapiens) (UniProt P53350)
Assay: qHTS for Inhibitors of PLK1-PDB (polo-like kinase 1 - polo-box domain): Primary Screen; note: nearly all actives have a fitted effect of over 65% in size; for max response, negative = inhibition: series mostly up to about 57 µM
Settings: Plk1 PBD binding of FITC phosphopeptide, fluorescence polarization
% is set by controls: 0 for no effect and ±100 for the full control effect; potency is the fitted concentration of half-maximal effect.

Chain of Serine/threonine-protein kinase PLK1 (Homo sapiens) (P53350 whole entry, looked up, the tested form may be a part): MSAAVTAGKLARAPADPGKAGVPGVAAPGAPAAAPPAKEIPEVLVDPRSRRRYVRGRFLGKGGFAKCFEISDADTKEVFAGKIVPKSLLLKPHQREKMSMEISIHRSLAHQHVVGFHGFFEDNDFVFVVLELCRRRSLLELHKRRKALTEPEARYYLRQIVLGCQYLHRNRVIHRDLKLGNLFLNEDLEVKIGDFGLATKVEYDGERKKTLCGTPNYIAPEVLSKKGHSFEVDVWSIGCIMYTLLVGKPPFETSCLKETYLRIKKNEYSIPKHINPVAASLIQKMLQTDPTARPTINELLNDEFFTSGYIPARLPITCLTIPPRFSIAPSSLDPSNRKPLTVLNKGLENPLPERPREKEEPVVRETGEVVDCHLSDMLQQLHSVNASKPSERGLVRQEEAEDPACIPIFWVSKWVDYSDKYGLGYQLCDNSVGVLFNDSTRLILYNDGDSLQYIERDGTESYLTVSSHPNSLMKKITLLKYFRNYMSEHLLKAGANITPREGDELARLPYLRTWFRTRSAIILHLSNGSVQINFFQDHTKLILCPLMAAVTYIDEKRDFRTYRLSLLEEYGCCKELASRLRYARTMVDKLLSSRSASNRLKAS

Structure (SMILES)	Potency	max response, negative = inhibition [%]
CC(c1ccccc1)(c1ccccc1)c1ccncc1	–	-1.65
CCOC(=O)C1(Cc2ccc(Cl)cc2)CCN(C(C)CCn2cccn2)CC1 (stereo not drawn)	–	-2.75
CC(=O)Cc1ccc(OC(C)C)cc1	–	1.86
COc1ccc2c(c1)NP(=S)(c1ccccc1)N2 (stereo not drawn)	3.36 µM (active)	–
COc1ccccc1C1=NCc2nnc(CSC)n2-c2ccc(Cl)cc21	–	2.66
COc1ccccc1OC(=O)c1ccc(C)c(S(=O)(=O)N2CCOCC2)c1	–	-17.4
O=C(N/N=C/c1c(O)n(Cc2ccccc2)c(=O)[nH]c1=O)c1ccccc1	–	-9.07
O=C(NCC1=C(c2ccc3ccccc3c2)C[C@@H]2CC[C@H]1N2Cc1ccco1)c1cccs1	–	-9.52
Cc1ccc2c(c1)=C/C(=C\c1c(O)[nH]c(=O)[nH]c1=O)C(=O)N=2	11.9 µM (active)	–
CC/C(=N\NC(=O)c1ccccc1O)c1c(O)n(Cc2ccccc2)c(=O)[nH]c1=O	16.8 µM (active)	–
O=C(c1cc(S(=O)(=O)N2CCOCC2)ccc1F)N1CCC2(CC1)OCCO2	–	-4.68
Cc1noc(C)c1CSc1nc2cc(S(=O)(=O)N3CCOCC3)ccc2o1	21.2 µM (active)	–
O=c1c2ccccc2nc(CBr)n1-c1ccc(Cl)cc1	–	-5.73
Cc1ccc(N(C)C(=O)Oc2cccc3ccc(C)nc23)cc1	–	0.137
COc1cc(C(=S)N2CCOCC2)ccc1O	11.9 µM (active)	–
CC(=CCOc1ccc2ccc(=O)oc2c1)C1=CC(=O)C(C)(C)O1	–	-1.51
COc1ccccc1N=Nc1c(O)[nH]c(=S)[nH]c1=O	–	13.3
O=c1[nH]c2ccccc2n1C1CCN(C(c2ccccc2)c2nnnn2Cc2ccccc2)CC1 (stereo not drawn)	–	3.89
CC1CCCN1CCC(C(N)=O)(c1ccccc1)c1ccccc1 (stereo not drawn)	–	-4.65
CCOC(=O)C1=C(C)OC(N)=C(C(=O)OC)C12C(=O)Nc1ccc(Br)cc12 (stereo not drawn)	–	0.0447
O=C(O)CCn1cc(C=C2C(=O)NC(=S)NC2=O)c(-c2cccc(Br)c2)n1	4.74 µM (active)	–
COc1ccc(CN2C(=O)NC(=O)/C(=C\c3ccc(OC)c(OC)c3OC)C2=O)cc1	7.52 µM (active)	–

Structure (SMILES)	Potency	max response, negative = inhibition [%]
OC(CNC1CCCCC1)c1ccccc1 (stereo not drawn)	–	-2.72
Cc1ccnc(-n2c(C)cc(/C=C3\C(=O)NC(=S)N(C)C3=O)c2C)c1	2.38 µM (active)	–
COC(=O)C1=C(c2ccc(Cl)c(C(F)(F)F)c2)C[C@@H]2CC[C@H]1N2C(=O)NC(C)C	–	-9.53
C=CCN(CC=C)C(=O)Nc1ccc(OCC)cc1	–	-8.48
CN1CCN(C(=O)COc2ccc(C(C)(C)C)cc2Br)CC1	–	-4.1
Nc1ccc([N+](=O)[O-])cc1	–	-16
CCN(CC)C(=O)Oc1ccc(OC(=O)N(CC)CC)cc1	16.8 µM (active)	–
CC(=NCc1ccc2c(c1)OCO2)c1c(O)[nH]c(=O)[nH]c1=O	–	-14.7
CCC(C)(O)C(=O)OC1C(=O)OC2CC3C(C)=CC(=O)C(O)C3(C)C3C4(O)OCC23C1C(C)C4O (stereo not drawn)	–	-4.99
COc1ccccc1NC(=O)N1C[C@@H]2C[C@@H](C1)c1cccc(=O)n1C2	–	-7.73
Cc1cc(=O)oc2c(C)c(OCC(=O)N3CCN(Cc4ccc5c(c4)OCO5)CC3)ccc12	–	-7.37
O=c1[nH]c(=S)[nH]c(O)c1/C=C1\C=Nc2ccccc21	1.19 µM (active)	–
CCCCC(=O)N/N=C/c1c(O)n(CCC2=CCCCC2)c(=O)[nH]c1=O	–	-3.58
Cc1cc(C)c2c(c1)NP(=S)(c1ccccc1)N2 (stereo not drawn)	–	-17.9
CCN(CC)C(=O)Oc1ccc(NC(=O)N2CCOCC2)cc1	–	-7.81
CCOP(=O)(OCC)C(NC(=O)NC)C(N)=O (stereo not drawn)	–	0.136
CN(C)C(=O)Oc1ccc(OCc2cccc[n+]2C)cc1	–	-4.14
O=C1NC(=O)C(C/C=C/c2ccccc2)C(=O)N1	–	-29.7
CCC(=O)c1ccc(OCC(=O)N2CCN(CC(=O)Nc3ccc(C)cc3)CC2)cc1	–	-6.03
O=C(NC(c1ccc(Cl)cc1)P(=O)(Oc1ccccc1)Oc1ccccc1)OCc1ccccc1 (stereo not drawn)	–	0.141
CC(=O)c1ccc(OC(NC(=O)Cc2ccccc2)C(Cl)(Cl)Cl)cc1 (stereo not drawn)	13.4 µM (active)	–
